# Reference: the supplement of paper PMC10849652
# The full data set covers some 8,800 targets. This sample favours those with a hit. About 0.5% of all pairs of compound and target were hits. Unmarked numbers belong to inactive results.
# Columns and labels:
# Experiment in all cases: log2 fold change, soluble protein after heating vs DMSO (PISA); higher = thermal stabilisation; K562 lysate, 10 uM; active = over 0.2 and 3.5 SD of the protein, either way, in both replicates (recomputed)
# [1] = compound: Cc1cn(-c2cc(NC(=O)c3ccc(C)c(Nc4nccc(-c5cccnc5)n4)c3)cc(C(F)(F)F)c2)cn1 [nilotinib]
# Summary of the method: (§1)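 Pellets of K562 cells were dounce-homogenised in PBS pH 7.4 with 1 mM MgCl2, and the crude extract was held at 1 mg/mL protein for a 30 min treatment with 10 μM compound. Aliquots were heated for 3 min over 48°C-58°C and pooled before NP-40 was added to 0.5% at 4°C. The supernatant from 21,000xg for 90 min was quantified by TMTpro 16plex LC-MS/MS with channel sums equalised. Values are reported from duplicates as log-two fold change in thermal stability relative to solvent controls.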
# [2] = compound: Cc1nc(Nc2n[nH]c3c2CN(C(=O)N[C@H](CN(C)C)c2ccccc2)C3(C)C)c2sccc2n1
# Summary of the method: as §1
# [3] = compound: Cc1nc(Nc2ncc(C(=O)Nc3c(C)cccc3Cl)s2)cc(N2CCN(CCO)CC2)n1 [dasatinib]
# Summary of the method: as §1
# [4] = compound: Cc1ncc(-c2ccnc(Nc3ccc(S(C)(=O)=O)cc3)n2)n1C(C)C
# Summary of the method: as §1
# [5] = compound: Cn1cc(-c2ccc3c(c2)CCN3C(=O)Cc2cccc(C(F)(F)F)c2)c2c(N)ncnc21
# Summary of the method: as §1
# [6] = compound: Cn1cc(CNCC2CCN(c3ncc(C(=O)NO)cn3)CC2)c2ccccc21 [quisinostat]
# Summary of the method: as §1
# [7] = compound: Cn1cncc1[C@@](N)(c1ccc(Cl)cc1)c1ccc2c(c1)c(-c1cccc(Cl)c1)cc(=O)n2C [tipifarnib]
# Summary of the method: as §1
# [8] = compound: NC(=O)Nc1cc(-c2cccc(F)c2)sc1C(=O)N[C@H]1CCCNC1
# Summary of the method: as §1
# [9] = compound: NC(=O)c1cnc(N[C@@H]2CCCC[C@@H]2N)nc1Nc1cccc(-n2nccn2)c1
# Summary of the method: as §1
# [10] = compound: NC1(c2ccc(-c3nc4ccn5c(=O)[nH]nc5c4cc3-c3ccccc3)cc2)CCC1
# Summary of the method: as §1
# [11] = compound: NCC(=O)Nc1ccc(-n2nc(C(F)(F)F)cc2-c2ccc3c(ccc4ccccc43)c2)cc1
# Summary of the method: as §1
# [12] = compound: O=C(CCCCCCC(=O)Nc1ccccc1)NO [vorinostat]
# Summary of the method: as §1
# [13] = compound: O=C(O)c1ccc2c(c1)nc(Nc1cccc(Cl)c1)c1ccncc12 [silmitasertib]
# Summary of the method: as §1
# [14] = compound: O=C1NC(=O)C(c2cnc3ccccn23)=C1c1cn2c3c(cc(F)cc13)CN(C(=O)N1CCCCC1)CC2
# Summary of the method: as §1
# [15] = compound: c1cn2cc(-c3ccc4cn[nH]c4c3)nc(Nc3ccc(N4CCOCC4)cc3)c2n1 [entospletinib]
# Summary of the method: as §1
# Sequence of UniProt Q00535 (Q00535 whole entry, looked up): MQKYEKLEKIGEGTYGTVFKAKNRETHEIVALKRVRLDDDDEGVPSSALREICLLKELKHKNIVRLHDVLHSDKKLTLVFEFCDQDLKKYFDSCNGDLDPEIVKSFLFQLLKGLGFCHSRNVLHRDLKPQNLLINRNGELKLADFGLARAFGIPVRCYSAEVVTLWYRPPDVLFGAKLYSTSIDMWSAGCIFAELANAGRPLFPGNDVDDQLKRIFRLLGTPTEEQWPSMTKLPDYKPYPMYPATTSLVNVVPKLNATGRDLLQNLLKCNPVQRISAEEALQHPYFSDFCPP
# Sequence of UniProt Q9NXV6 (Q9NXV6 whole entry, looked up): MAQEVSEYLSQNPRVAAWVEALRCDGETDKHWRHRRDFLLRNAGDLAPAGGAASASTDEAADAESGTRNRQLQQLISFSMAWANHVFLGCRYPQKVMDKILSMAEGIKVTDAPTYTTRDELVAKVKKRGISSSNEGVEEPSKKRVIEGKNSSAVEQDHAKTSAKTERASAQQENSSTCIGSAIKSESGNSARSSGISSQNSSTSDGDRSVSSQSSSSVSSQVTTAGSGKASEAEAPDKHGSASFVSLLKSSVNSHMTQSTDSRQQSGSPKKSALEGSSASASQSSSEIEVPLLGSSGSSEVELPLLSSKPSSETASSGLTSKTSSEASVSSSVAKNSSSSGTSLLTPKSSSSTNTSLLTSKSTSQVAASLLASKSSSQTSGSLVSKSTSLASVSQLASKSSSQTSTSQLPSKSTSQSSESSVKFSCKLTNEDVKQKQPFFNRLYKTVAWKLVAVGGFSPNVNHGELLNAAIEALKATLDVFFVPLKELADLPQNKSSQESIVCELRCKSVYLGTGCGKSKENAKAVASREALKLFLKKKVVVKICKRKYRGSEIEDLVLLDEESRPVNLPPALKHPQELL
# Sequence of UniProt P51946 (P51946 whole entry, looked up): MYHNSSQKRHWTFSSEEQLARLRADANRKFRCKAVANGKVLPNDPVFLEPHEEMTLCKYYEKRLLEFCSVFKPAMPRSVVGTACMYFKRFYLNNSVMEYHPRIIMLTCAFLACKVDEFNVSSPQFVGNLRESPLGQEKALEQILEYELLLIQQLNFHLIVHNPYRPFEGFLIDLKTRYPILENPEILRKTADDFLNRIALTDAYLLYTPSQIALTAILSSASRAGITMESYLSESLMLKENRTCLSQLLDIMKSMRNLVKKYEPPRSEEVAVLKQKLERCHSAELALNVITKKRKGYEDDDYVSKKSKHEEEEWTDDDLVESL
# Sequence of UniProt O95319 (O95319 whole entry, looked up): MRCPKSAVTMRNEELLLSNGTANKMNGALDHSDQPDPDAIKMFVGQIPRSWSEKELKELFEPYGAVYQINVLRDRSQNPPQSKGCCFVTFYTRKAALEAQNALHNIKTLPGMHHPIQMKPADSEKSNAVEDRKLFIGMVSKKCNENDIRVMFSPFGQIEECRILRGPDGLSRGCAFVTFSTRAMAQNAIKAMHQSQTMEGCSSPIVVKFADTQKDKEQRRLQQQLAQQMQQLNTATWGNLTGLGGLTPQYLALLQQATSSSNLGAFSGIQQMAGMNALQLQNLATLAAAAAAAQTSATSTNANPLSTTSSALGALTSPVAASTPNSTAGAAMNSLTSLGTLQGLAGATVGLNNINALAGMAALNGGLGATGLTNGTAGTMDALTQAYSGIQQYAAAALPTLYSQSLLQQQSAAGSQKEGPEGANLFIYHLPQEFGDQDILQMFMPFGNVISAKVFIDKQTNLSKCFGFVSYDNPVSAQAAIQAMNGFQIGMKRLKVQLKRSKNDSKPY
# Sequence of UniProt Q13042 (Q13042 whole entry, looked up): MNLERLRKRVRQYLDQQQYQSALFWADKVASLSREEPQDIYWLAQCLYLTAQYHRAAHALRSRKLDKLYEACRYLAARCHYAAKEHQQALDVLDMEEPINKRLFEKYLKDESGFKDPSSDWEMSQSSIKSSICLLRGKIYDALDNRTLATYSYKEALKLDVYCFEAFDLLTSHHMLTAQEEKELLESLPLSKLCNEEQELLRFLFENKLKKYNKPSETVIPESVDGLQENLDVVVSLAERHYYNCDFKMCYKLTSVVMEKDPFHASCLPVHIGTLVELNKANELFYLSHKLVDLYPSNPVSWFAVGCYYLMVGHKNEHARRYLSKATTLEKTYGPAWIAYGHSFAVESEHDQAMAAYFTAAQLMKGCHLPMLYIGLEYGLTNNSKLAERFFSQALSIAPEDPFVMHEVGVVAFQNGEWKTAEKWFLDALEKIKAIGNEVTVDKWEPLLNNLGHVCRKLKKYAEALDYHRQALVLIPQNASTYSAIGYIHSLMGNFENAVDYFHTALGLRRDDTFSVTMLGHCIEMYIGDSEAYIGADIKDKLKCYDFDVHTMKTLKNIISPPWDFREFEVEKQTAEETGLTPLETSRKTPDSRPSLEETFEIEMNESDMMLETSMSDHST
# Sequence of UniProt Q12873 (Q12873 whole entry, looked up): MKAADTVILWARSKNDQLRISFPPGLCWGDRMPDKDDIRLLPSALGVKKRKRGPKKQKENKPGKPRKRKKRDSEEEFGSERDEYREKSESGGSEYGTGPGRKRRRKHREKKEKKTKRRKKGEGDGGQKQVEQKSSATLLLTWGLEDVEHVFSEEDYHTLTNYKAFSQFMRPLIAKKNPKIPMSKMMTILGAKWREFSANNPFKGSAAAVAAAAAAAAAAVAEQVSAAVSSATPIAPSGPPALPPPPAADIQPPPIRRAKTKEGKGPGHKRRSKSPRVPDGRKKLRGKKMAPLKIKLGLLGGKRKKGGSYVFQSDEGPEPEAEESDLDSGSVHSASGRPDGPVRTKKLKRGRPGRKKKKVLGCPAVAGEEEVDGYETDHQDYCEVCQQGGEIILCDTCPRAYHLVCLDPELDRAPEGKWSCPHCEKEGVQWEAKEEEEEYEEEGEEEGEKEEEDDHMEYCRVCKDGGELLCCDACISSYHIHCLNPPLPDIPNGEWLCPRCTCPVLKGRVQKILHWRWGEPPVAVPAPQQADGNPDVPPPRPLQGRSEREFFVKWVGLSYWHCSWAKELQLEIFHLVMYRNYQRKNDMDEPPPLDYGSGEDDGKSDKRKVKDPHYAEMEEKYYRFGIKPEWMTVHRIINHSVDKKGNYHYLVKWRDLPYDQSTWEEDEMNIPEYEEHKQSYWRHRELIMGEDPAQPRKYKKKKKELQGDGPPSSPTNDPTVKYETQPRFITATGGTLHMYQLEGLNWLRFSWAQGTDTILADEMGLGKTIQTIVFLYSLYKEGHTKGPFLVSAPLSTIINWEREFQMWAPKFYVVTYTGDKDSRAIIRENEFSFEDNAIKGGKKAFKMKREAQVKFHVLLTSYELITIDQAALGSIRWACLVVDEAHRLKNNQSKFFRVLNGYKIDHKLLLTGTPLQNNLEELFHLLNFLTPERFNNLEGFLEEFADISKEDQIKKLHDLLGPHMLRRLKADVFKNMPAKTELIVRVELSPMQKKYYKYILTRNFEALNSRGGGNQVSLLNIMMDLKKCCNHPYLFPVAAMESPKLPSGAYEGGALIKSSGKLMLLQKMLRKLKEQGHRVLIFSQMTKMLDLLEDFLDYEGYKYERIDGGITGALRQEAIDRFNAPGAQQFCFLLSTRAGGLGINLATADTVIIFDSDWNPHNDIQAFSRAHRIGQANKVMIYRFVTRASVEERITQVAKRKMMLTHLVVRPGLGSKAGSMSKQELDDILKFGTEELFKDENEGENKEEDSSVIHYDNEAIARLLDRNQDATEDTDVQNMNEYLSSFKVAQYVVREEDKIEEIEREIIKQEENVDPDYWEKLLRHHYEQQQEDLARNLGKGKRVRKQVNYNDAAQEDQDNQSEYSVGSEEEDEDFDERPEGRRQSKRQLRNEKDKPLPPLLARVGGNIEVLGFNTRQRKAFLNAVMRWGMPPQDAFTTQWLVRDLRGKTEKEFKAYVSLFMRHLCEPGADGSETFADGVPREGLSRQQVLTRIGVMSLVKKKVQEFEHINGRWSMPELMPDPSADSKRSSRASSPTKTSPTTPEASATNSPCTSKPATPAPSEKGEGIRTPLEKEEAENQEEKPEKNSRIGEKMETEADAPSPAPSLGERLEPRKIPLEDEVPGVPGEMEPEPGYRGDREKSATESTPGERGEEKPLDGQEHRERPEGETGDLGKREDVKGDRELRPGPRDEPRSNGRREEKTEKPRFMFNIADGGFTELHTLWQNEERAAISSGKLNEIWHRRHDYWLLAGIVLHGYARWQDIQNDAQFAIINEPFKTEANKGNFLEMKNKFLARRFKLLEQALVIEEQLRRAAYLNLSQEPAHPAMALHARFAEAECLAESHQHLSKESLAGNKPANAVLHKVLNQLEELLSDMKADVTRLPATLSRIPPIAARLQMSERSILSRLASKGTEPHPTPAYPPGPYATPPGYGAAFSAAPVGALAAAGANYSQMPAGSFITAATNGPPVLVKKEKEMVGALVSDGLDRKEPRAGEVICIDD
# Sequence of UniProt A6NDU8 (A6NDU8 whole entry, looked up): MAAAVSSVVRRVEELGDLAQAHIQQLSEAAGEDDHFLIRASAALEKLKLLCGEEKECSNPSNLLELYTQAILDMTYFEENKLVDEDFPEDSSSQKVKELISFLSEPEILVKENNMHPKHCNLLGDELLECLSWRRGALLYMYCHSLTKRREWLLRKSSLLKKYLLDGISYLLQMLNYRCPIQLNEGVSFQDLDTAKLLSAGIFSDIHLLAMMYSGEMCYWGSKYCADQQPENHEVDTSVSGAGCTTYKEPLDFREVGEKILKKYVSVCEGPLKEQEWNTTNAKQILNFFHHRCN
# Sequence of UniProt O75794 (O75794 whole entry, looked up): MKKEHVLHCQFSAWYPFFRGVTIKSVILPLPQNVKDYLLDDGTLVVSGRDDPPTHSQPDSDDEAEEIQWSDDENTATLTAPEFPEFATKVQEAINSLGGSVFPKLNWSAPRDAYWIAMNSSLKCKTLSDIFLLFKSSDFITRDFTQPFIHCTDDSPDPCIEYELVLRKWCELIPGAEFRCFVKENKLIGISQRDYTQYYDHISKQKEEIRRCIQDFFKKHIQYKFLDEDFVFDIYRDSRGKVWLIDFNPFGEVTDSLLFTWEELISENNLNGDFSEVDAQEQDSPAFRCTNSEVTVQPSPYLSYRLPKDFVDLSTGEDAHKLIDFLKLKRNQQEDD
Target,log2 fold change [1],log2 fold change [2],log2 fold change [3],log2 fold change [4],log2 fold change [5],log2 fold change [6],log2 fold change [7],log2 fold change [8],log2 fold change [9],log2 fold change [10],log2 fold change [11],log2 fold change [12],log2 fold change [13],log2 fold change [14],log2 fold change [15]
CCNH (UniProt P51946),-0.013,0.106,0.03,-0.001,0.015,0.016,-0.043,-0.009,0.026,0.013,0.028,-0.43 (active),0.02,-0.07,0.02
CD80 (UniProt P33681),0.259,-0.065,-0.015,-0.333,0.039,0.025,0.023,-0.002,0.086,-0.03,0.018,-0.028,-0.067,-0.066,-0.162
CHD3 isoform 3 (UniProt Q12873),0.036,-0.004,-0.033,-0.047,0.032,0.005,0.014,0.029,-0.002,0.008,0.022,-0.316 (active),0.032,-0.004,0.002
ATP6V1B1 (UniProt P15313),-0.024,0.029,0.034,-0.045,-0.021,-0.029,-0.036,0.01,0.019,0.008,-0.005,0.083,-0.013,-0.006,0.014
CDS2 (UniProt O95674),-0.035,-0.093,0.073,0.062,-0.005,-0.045,0.093,-0.01,0,-0.152,0.007,0.093,0.024,-0.065,-0.028
CCNB1 (UniProt P14635),-0.04,0.037,-0.016,0.369 (active),-0.021,0.035,-0.005,0.005,0.165,0.006,0.05,-0.008,-0.013,-0.02,-0.009
CCNYL1 (UniProt Q8N7R7),-0.001,-0.033,0.034,0.043,-0.003,-0.078,-0.08,0.008,0.075,-0.006,-0.013,-0.674 (active),0.079,0.019,-0.005
ATP9B (UniProt O43861),0.05,0.164,-0.04,-0.069,-0.049,0.009,-0.08,-0.021,0.107,0.064,0.013,0.012,0.005,-0.045,0
CDK5 (UniProt Q00535),-0.013,0.23,0.022,0.541 (active),0.019,-0.132,0.003,0.044,0.05,-0.112,-0.036,-0.232,0.855 (active),0.179,0.036
CDC123 (UniProt O75794),0.026,-0.011,-0.006,-0.104,0.033,0.008,-0.008,0.022,-0.009,0.017,-0.064,-0.019,0.015,-0.032,0.043
C5orf51 (UniProt A6NDU8),-0.061,0.006,-0.029,0.017,0.02,-0.066,0.026,0.1,0.002,-0.023,0.042,-0.501 (active),0.036,-0.003,0.015
CBX5 (UniProt P45973),0.014,0.011,0.028,0.052,-0.017,-0.09,-0.024,0.014,-0.004,0.007,0.033,-0.062,-0.005,-0.048,0.014
CDKN2AIP (UniProt Q9NXV6),0.002,-0.023,-0.004,-0.008,-0.014,-0.031,0.005,0.008,-0.01,0.001,-0.005,0.072,-0.037,-0.022,0.013
CCDC47 (UniProt Q96A33),-0.012,-0.009,-0.016,0.025,-0.009,0.006,-0.025,0.014,0.019,-0.023,0.002,0.207 (active),0.026,0.011,-0.007
CDC16 (UniProt Q13042),-0.013,0.023,-0.012,-0.027,0.019,0.01,0.017,0.024,-0.019,-0.014,-0.068,-0.265 (active),0.023,-0.006,-0.015
CEP120 (UniProt Q8N960),0.524 (active),-0.186,0,-0.251,-0.001,-0.067,0.16,0.013,0.024,-0.151,0.261,0.042,-0.075,0.135,-0.13
C3orf33 (UniProt Q6P1S2),-0.105,-0.15,-0.013,0.009,-0.072,-0.14,0.007,0.274,0.094,0.123,-0.085,-0.118,-0.137,0.023,–
ATP11A (UniProt P98196),-0.046,-0.053,0.018,0.011,0.035,0.002,0.019,0.043,-0.045,-0.012,0.168,-0.265 (active),0.106,0.009,-0.054
CELF2 isoform 3 (UniProt O95319),0.054,0.038,-0.015,-0.028,-0.043,0.036,-0.129,-0.037,-0.021,0.068,0.036,-0.028,-0.012,-0.041,0.033
CALB2 (UniProt P22676),0.098,-0.085,-0.037,0.056,0.016,0.091,-0.079,-0.006,-0.004,0.046,0.067,0.156,0.017,0.063,0.019
CAPN15 (UniProt O75808),0.018,-0.045,-0.124,0.014,0.007,0,0.04,0.025,-0.08,0.054,0.028,-0.504 (active),-0.016,-0.081,-0.043
